Results from PubChem BioAssay AID1347076 (National Center for Advancing Translational Sciences (NCATS), 2019).
The whole screen tested about 400,000 compounds, of which about 13,000 (3.2%) were called active. About 18% were inconclusive and are not listed. What follows is part of a selection rich in actives, with near analogues and random picks from the rest. Unmarked numbers belong to inactive results. Calls come from the whole dose curve; as a rule, active = well fitted cell-killing curve with a large enough effect; inconclusive = small, poorly fitted or top-dose-only effect, or effect the other way; inactive = flat fitted curve, though single readings scatter.

assay: qHTS assay for MDR1-selective chemotherapeutics: Primary screen using the drug-selected MDR subline cells KB-V1; details: KB-V1 MDR cells viability, CellTiter-Glo, 72 h; series mostly up to 46.1 µM; activity change, negative = cytotoxicity: at the top concentration; note: nearly all actives have a fitted effect of over 60% in size
Procedure, shortened: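 Drug-selected KB-V1 cells, grown in DMEM lacking phenol red with 10% FBS, receive compound titrations; after three days at 37 degrees C, surviving cell ATP is quantified by CellTiter-Glo luminescence and responses normalized and curve-fitted.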
% is set by controls: 0 for no effect and ±100 for the full control effect; potency is the fitted concentration of half-maximal effect.

| SMILES | activity change, negative = cytotoxicity [%] | Potency |
| --- | --- | --- |
| CC(=C/c1ccccc1)/C=N/NC(=O)c1cc(C)oc1C | – | 14.6 µM (active) |
| COC(=O)c1ccc(COc2ccc(/C=N/NC(=O)C(=O)Nc3ccc(OC)cc3)cc2OC)o1 | -3.79 | – |
| C=C1C(=O)OC2C1CCC(C)=CCCC1(C)OC21 (stereo unspecified) | -25.5 | – |
| Cc1cc(C)c2cc(C#N)c(N3CCNCC3)nc2c1 | 0.402 | – |
| CCCC(=O)N1CCC1(C)C(=O)Nc1ccc(-n2cncn2)cc1 (stereo unspecified) | 5.17 | – |
| Cc1c(Nc2cc(N3CCCC(C)C3)c3nonc3c2[N+](=O)[O-])c(=O)n(-c2ccccc2)n1C (stereo unspecified) | 13.6 | – |
| Cc1ccc(N2C(=O)S/C(=C/c3cn(C)c4ccccc34)C2=O)cc1 | 2.62 | – |
| O=S1(=O)CC(N2CCN(Cc3ccccc3F)CC2)CN1Cc1cn(Cc2ccccc2)nn1 (stereo unspecified) | 3.29 | – |
| O=C(NCc1nnnn1-c1ccc(Cl)cc1)c1ccc([N+](=O)[O-])o1 | -15.6 | – |
| Cn1c(-c2ccco2)nc2cc3ccccc3cc21 | – | 8.2 µM (active) |
| O=C(CCNC(=O)c1ccccc1)Nc1nc2ccccc2s1 | -7.25 | – |
| CCOCCc1nn2c(=O)cc(COC(=O)CNC(=O)c3ccc(C(C)(C)C)cc3)nc2s1 | 22 | – |
| COc1ccc(C/C(N)=N/OC(=O)c2ccco2)cc1OC | -7.55 | – |
| COc1ccc(N(CCC#N)S(=O)(=O)c2ccc(Cl)cc2)cc1 | – | 16.4 µM (active) |
| CC1(C(=O)Nc2cccc3c2CCCC3)CCN1C(=O)CCc1ccc(Cl)cc1Cl (stereo unspecified) | -8.74 | – |
| CN(Cc1ccccc1)C(=O)c1cn(C)c2ccc(S(=O)(=O)N3CCCCC3)cc2c1=O | 17.2 | – |
| COc1ccc(NC2CCCN(C(=O)c3ccccc3-c3ncc[nH]3)C2)cc1 (stereo unspecified) | 18.4 | – |
| CO[C@@H]1CN(C)C(=O)c2cc(NC(=O)C3CC3)ccc2OC[C@H](C)N(C(=O)CN2CCOCC2)C[C@@H]1C | 1.93 | – |
| CC(C)c1ccc(NC(=O)c2ccc(Cn3nc(N4CCN(c5ccccc5)CC4)ccc3=O)o2)cc1 | -11.2 | – |
| Cc1nn(-c2ccccc2)c(Cl)c1/C=C/C(=O)c1ccc(O)cc1 | – | 20.6 µM (active) |
| O=C(NCc1nnnn1-c1ccc(Cl)cc1)c1ccc2c(c1)OCO2 | -9.69 | – |
| O=C(Nc1ccc(F)cc1)Nc1nnc([C@H]2C[C@H](O)[C@@H](CO)O2)s1 | 3.14 | – |
| Cc1cc2cc(CN(Cc3cccs3)Cc3nnnn3CC3CCCO3)c(=O)[nH]c2cc1C (stereo unspecified) | -10.7 | – |
| O=C(Nc1cccn(Cc2c(Cl)cccc2Cl)c1=O)c1ccc(Cl)cc1 | – | 3.66 µM (active) |
| O=C(CSc1nc(C2CC2)nc2ccccc12)Nc1ccc2c(c1)OCCO2 | – | 14.6 µM (active) |
| COc1ccc(OC)c(Cc2cnc3nc(N)nc(N)c3c2C)c1 | – | 10.3 µM (active) |
